Measurements as given in PubChem BioAssay AID1159580 (chemical genetic matrix, 2015).
Among all 5,500 compounds or so, about 2,000 (36%) were called active. Not shown: some 18% with an inconclusive outcome. Rule as the data show it: active = normalized growth mostly below about 0.91 (no sharp cut-off); inconclusive = no clear call, values can overlap the other calls; inactive = mostly above about 0.92. Some of the results follow.

Assay: chemical genetic growth profiling, strain panel (AID 1159580);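 also: tested at 20 µM; growth read once vehicle control cultures reached saturation at 30 °C; 1 = growth at the plate median or of vehicle wells; lower values mean less growth of the strain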
Conditions: S. cerevisiae deletion strains, growth OD

Measured: normalized growth

COC(=O)[C@@H]1OC(=O)C2OC23[C@@]1(C)CCC1[C@]2(C)C(C[C@H](O)[C@]13C)C(C)(C)[C@H](OC(C)=O)C[C@@H]2OC(C)=O (some centres not stated)
inactive: locus YAL021C, strain ccr4, active compounds read low 1.01 | locus YAL026C, strain drs2, active compounds read low 1.01 | locus YAL030W, strain snc1, active compounds read low 1.01 | locus YBL061C, strain skt5, active compounds read low 1.01 | locus YBR009C, strain hhf1, active compounds read low 1.03 | locus YBR021W, strain FUR4, active compounds read low 1.01 | locus YBR023C, strain chs3, active compounds read low 1.02 | locus YBR171W, strain sec66, active compounds read low 1.02 | locus YBR229C, strain ROT2, active compounds read low 1.01 | locus YBR231C, strain swc5, active compounds read low 1.01 | locus YBR279W, strain paf1, active compounds read low 1.02 | locus YCL011C, strain gbp2, active compounds read low 1 | locus YCL016C, strain dcc1, active compounds read low 1.02 | locus YCL029C, strain bik1, active compounds read low 0.999 | locus YCL061C, strain MRC1, active compounds read low 1.02 | locus YCL069W, strain vba3, active compounds read low 1.01 | locus YCR088W, strain abp1, active compounds read low 1.02 | locus YDL005C, strain med2, active compounds read low 1.02 | locus YDL035C, strain GPR1, active compounds read low 1.04 | locus YDL040C, strain nat1, active compounds read low 1.01 | locus YDL074C, strain BRE1, active compounds read low 1.04 | locus YDL101C, strain DUN1, active compounds read low 1 | locus YDL134C, strain PPH21, active compounds read low 1 | locus YDL185W, strain tfp1, active compounds read low 1 | locus YDL192W, strain arf1, active compounds read low 1.01 | locus YDR001C, strain nth1, active compounds read low 1.01 | locus YDR069C, strain doa4, active compounds read low 1.03 | locus YDR101C, strain arx1, active compounds read low 1 | locus YDR137W, strain rgp1, active compounds read low 1.05 | locus YDR159W, strain sac3, active compounds read low 1.01 | locus YDR162C, strain NBP2, active compounds read low 1.02 | locus YDR195W, strain ref2 0.98 | locus YDR297W, strain sur2, active compounds read low 1.01 | locus YDR318W, strain mcm21, active compounds read low 1.01 | locus YDR334W, strain swr1, active compounds read low 1.02 | locus YDR335W, strain msn5, active compounds read low 1.05 | locus YDR388W, active compounds read low 0.989 | locus YDR392W, strain spt3, active compounds read low 1.03 | locus YDR502C, strain sam2, active compounds read low 0.993 | locus YEL003W, strain gim4, active compounds read low 1.02 | locus YEL037C, strain rad23, active compounds read low 1.01 | locus YEL061C, strain CIN8 (second series), active compounds read low 1.02 | locus YEL061C, strain CIN8, active compounds read low 1.01 | locus YER015W, strain faa2, active compounds read low 1.02 | locus YER016W, strain bim1, active compounds read low 1.01 | locus YER110C, active compounds read low 0.995 | locus YER111C, strain swi4, active compounds read low 1.01 | locus YER155C, strain BEM2 (second series), active compounds read low 1.02 | locus YER155C, strain BEM2, active compounds read low 1 | locus YER167W, strain BCK2, active compounds read low 1.02 | locus YFR010W, strain ubp6, active compounds read low 1.01 | locus YGL078C, strain dbp3, active compounds read low 0.994 | locus YGL086W, strain mad1, active compounds read low 1 | locus YGL167C, strain pmr1, active compounds read low 1.02 | locus YGL173C, strain kem1, active compounds read low 1.01 | locus YGL227W, strain vid30, active compounds read low 1.03 | locus YGL240W, strain doc1, active compounds read low 1.04 | locus YGL248W, strain PDE1, active compounds read low 1.01 | locus YGL253W, strain hxk2, active compounds read low 1.02 | locus YGR135W, strain pre9, active compounds read low 0.981 | locus YGR252W, strain gcn5, active compounds read low 0.989 | locus YHR013C, strain ard1, active compounds read low 1.02 | locus YHR027C, strain rpn1, active compounds read low 1.02 | locus YHR030C, strain SLT2, active compounds read low 0.999 | locus YHR079C, strain IRE1 (second series), active compounds read low 1.01 | locus YHR079C, strain IRE1, active compounds read low 0.977 | locus YHR094C, strain hxt1, active compounds read low 0.995 | locus YHR129C, strain ARP1, active compounds read low 1.01 | locus YHR142W, strain chs7, active compounds read low 1.02 | locus YHR200W, strain rpn10, active compounds read low 0.987 | locus YIL066C, strain RNR3, active compounds read low 1.03 | locus YIL073C, strain SPO22, active compounds read low 1.05 | locus YIL125W, strain kgd1, active compounds read low 0.998 | locus YIR030C, strain dcg1, active compounds read low 1.01 | locus YJL092W, strain hpr5, active compounds read low 1.02 | locus YJL095W, strain BCK1 (second series), active compounds read low 1.02 | locus YJL095W, strain BCK1, active compounds read low 1 | locus YJL115W, strain asf1, active compounds read low 1.02 | locus YJL129C, strain trk1, active compounds read low 1 | locus YJL134W, strain LCB3, active compounds read low 1.01 | locus YJL154C, strain vps35, active compounds read low 1.01 | locus YJL164C, strain tpk1, active compounds read low 1.02 | locus YJL166W, strain qcr8, active compounds read low 1.01 | locus YJL168C, strain set2, active compounds read low 0.991 | locus YJL187C, strain SWE1 (second series), active compounds read low 1 | locus YJL187C, strain SWE1, active compounds read low 1 | locus YJR043C, strain POL32, active compounds read low 1.01 | locus YJR066W, strain TOR1, active compounds read low 0.906 | locus YKL009W, strain mrt4, active compounds read low 1 | locus YKL068W, active compounds read low 1.01 | locus YKL085W, strain MDH1 (second series), active compounds read low 1 | locus YKL085W, strain MDH1, active compounds read low 1 | locus YKL160W, strain elf1, active compounds read low 1.02 | locus YKL190W, strain CNB1, active compounds read low 1.01 | locus YKR001C, strain vps1, active compounds read low 0.98 | locus YKR026C, strain gcn3, active compounds read low 1.01 | locus YKR091W, strain srl3, active compounds read low 1.01 | locus YLL001W, strain dnm1, active compounds read low 1.02 | locus YLL026W, active compounds read low 1.01 | locus YLL041C, strain sdh2, active compounds read low 1 | locus YLR027C, strain aat2, active compounds read low 1.02 | locus YLR039C, strain RIC1, active compounds read low 1.03 | locus YLR058C, strain SHM2, active compounds read low 1.02 | locus YLR102C, strain apc9, active compounds read low 0.997 | locus YLR113W, strain HOG1, active compounds read low 1.04 | locus YLR221C, strain rsa3, active compounds read low 1.01 | locus YLR258W, strain gsy2, active compounds read low 1.01 | locus YLR262C, strain YPT6 (second series), active compounds read low 1 | locus YLR268W, strain sec22, active compounds read low 1.02 | locus YLR320W, strain mms22, active compounds read low 1.02 | locus YLR330W, strain CHS5, active compounds read low 1.01 | locus YLR342W, strain FKS1, active compounds read low 1.01 | locus YLR357W, strain rsc2, active compounds read low 1.02 | locus YLR370C, strain arc18, active compounds read low 1.02 | locus YLR371W, strain rom2, active compounds read low 1 | locus YLR384C, strain iki3, active compounds read low 1 | locus YLR418C, strain cdc73, active compounds read low 1.01 | locus YML016C, strain PPZ1, active compounds read low 1 | locus YML032C, strain rad52, active compounds read low 0.994 | locus YML120C, strain ndi1, active compounds read low 1.01 | locus YML124C, strain tub3, active compounds read low 1 | locus YMR058W, strain fet3, active compounds read low 1.02 | locus YMR078C, strain ctf18, active compounds read low 1 | locus YMR125W, strain sto1, active compounds read low 1.01 | locus YMR129W, active compounds read low 1 | locus YMR205C, strain PFK2, active compounds read low 1.02 | locus YMR223W, strain ubp8, active compounds read low 0.99 | locus YMR231W, strain pep5, active compounds read low 1 | locus YMR263W, strain SAP30, active compounds read low 1.01 | locus YMR307W, strain GAS1, active compounds read low 1 | locus YNL067W, strain RPL9B, active compounds read low 1 | locus YNL071W, strain lat1, active compounds read low 1.01 | locus YNL183C, strain NPR1, active compounds read low 0.938 | locus YNL209W, strain ssb2, active compounds read low 1.01 | locus YNL233W, strain BNI4, active compounds read low 1 | locus YNL248C, strain rpa49, active compounds read low 1.01 | locus YNL250W, strain rad50, active compounds read low 0.989 | locus YNL271C, strain bni1, active compounds read low 1.01 | locus YNL298W, strain CLA4, active compounds read low 1 | locus YNL307C, strain MCK1, active compounds read low 0.998 | locus YNL322C, strain KRE1 (second series), active compounds read low 1.02 | locus YNR049C, strain mso1, active compounds read low 1.02 | locus YNR052C, strain pop2, active compounds read low 0.993 | locus YOL006C, strain TOP1, active compounds read low 1.08 | locus YOL012C, strain htz1 1.19 | locus YOL147C, strain pex11, active compounds read low 1 | locus YOR001W, strain rrp6, active compounds read low 1 | locus YOR061W, strain CKA2, active compounds read low 1.03 | locus YOR069W, strain VPS5, active compounds read low 1.01 | locus YOR070C, strain gyp1, active compounds read low 1.02 | locus YOR080W, strain dia2, active compounds read low 1 | locus YOR083W, strain WHI5, active compounds read low 1.02 | locus YOR106W, strain vam3, active compounds read low 1.03 | locus YOR136W, strain idh2, active compounds read low 0.994 | locus YOR144C, strain elg1, active compounds read low 0.996 | locus YOR184W, strain ser1, active compounds read low 1.03 | locus YOR231W, strain MKK1, active compounds read low 0.989 | locus YOR265W, strain rbl2, active compounds read low 0.995 | locus YOR270C, strain vph1, active compounds read low 0.986 | locus YOR290C, strain snf2, active compounds read low 1.04 | locus YOR316C, strain cot1, active compounds read low 0.996 | locus YPL051W, strain arl3, active compounds read low 1.02 | locus YPL078C, strain atp4, active compounds read low 1.03 | locus YPL106C, strain sse1, active compounds read low 1.04 | locus YPL240C, strain hsp82, active compounds read low 1.01 | locus YPL241C, strain CIN2, active compounds read low 1.01 | locus YPL256C, strain CLN2, active compounds read low 0.979 | locus YPR119W, strain clb2, active compounds read low 1 | locus YPR141C, strain kar3, active compounds read low 1.01 | locus YPR163C, strain tif3, active compounds read low 0.996 | locus YPR167C, strain met16, active compounds read low 1 | strain wtn01, active compounds read low 1
